These results are taken from the supplement of paper PMC6555819.

For the first experiment, the system named is RXRa homodimer (NR concentration 180 nM). Nature of the experiment: PBM binding z-score (relative to random genomic background probes); higher = stronger binding; sequences stand for … in GC…GCGATTGACAGCGTAGAATGAAGG
In outline:
(§1)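 Ligand-free nuclear receptor dimers were bound for 1 h to custom Agilent 4×180K protein-binding microarrays. Detection used antibodies against each partner (one per run). Binding z-scores rest on regression-normalized fluorescence, with random background probes as the reference.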
In turn, CGTCCAAGGTCACAGAGGTCAGTGAATGCCGAGT yielded a PBM binding z-score of 7.67.

CAAAATAGGTCACGAAAGGTCAAAGTCGAATGAC had a PBM binding z-score of 8.89.

In turn, CCGAGAAGGTTACGAGGGGGCATTCAGTGCGAAT gave a PBM binding z-score of 3.45. The same measure, in the same setting: as for GCTGCGAGGTCAACTGATGGTCAGCTAAAGCTCG, the figure is 7.17; as for CCAACTAGGTCAAAGGACAGTGAAAGGCGACGTA, 3.05. The same measure, in the same setting: as for CTATGTAGGTTAAGGGAGTCATTCAGTTTGAAAG, the figure is 0.802; as for GCTTAAGGGTCAAAGGTTATAGCATGAATAGAAT, 9.83; as for CAAAATAGGTCACAGAGGTCAAAGTCCGTGCGTA, 8.46. Same read-out and setting: the value for TAGCCTAGGTCATTCAGGGGCAAGTATAGAAAGC was 3.47; that for CCTCGGAGGTCAACAGGAGGTCAGAGCTGCCAGA was 7.54; that for TAGCCGAGGTCATTCAGGGGCCAGTATAGAAAGC was 6.55. CGTCAAAGTTCAACTAAGGTCACGTAAAGCACGC returned a PBM binding z-score of 7.65.

Sequence TCTAGTTGGTCAAAGGTCACGCACTCGAAATGCG had a PBM binding z-score of 8.9. Take CGTCCAAGGTCATAGGGGGTCAGTGAAGACAGAT: the PBM binding z-score stood at 7.31. Still for that read-out and setting: the value for TAGCCTAGTTCATGCGGGCCAGTATAGTGTCGGC was 0.0808.

In the next experiment the test system is THRa:RXRa (NR concentration 90 nM, RXRa partner concentration 90 nM). Described as above. In a few lines: as §1
In turn, TCTAGTAGGTCAAAGGTCACACACTCGAAATGCG yielded a PBM binding z-score of 4.73. CCGACGGGGGCAAAGGTTACCATACTCAGTACGA registered a PBM binding z-score of 3.88. On the same count and under the same terms, the value for TGTCAAAGTTCAAAGGTGACGTAAGTATCCACAC was 3.76.

Consider CAAAATAGGTCACGAAAGGTCAAAGTCGAATGAC, for which the PBM binding z-score was found to be 5.07. The sequence CCGAGAAGGTTACGAGGGGGCATTCAGTGCGAAT had a PBM binding z-score of 4.4. Still for that read-out and setting: as for TATACAGGGTCAAAGGCCAAAGTACGAATGTCGA, the figure is 3.76; as for AATACGGGGTCACTAGGCCAGAGTAGGTACGAAT, 4.25; as for AGAACGAGGTCACGCTGAGTTGATAGCAGAGTAG, 4.37. Same read-out and setting: the value for GCTGCGAGGTCAACTGATGGTCAGCTAAAGCTCG was 4.33.

ATATGTAGGTCAAGGGTCATTCAGGTTGGTTCGC yielded a PBM binding z-score of 4.58. Same read-out and setting: as for CCAACTAGGTCAAAGGACAGTGAAAGGCGACGTA, the figure is 2.4.

The sequence ATATGTAGGTTAAAGGTCATTCAGGTTGGTTCGC registered a PBM binding z-score of 4.31. Still for that read-out and setting: as for GCTTAGGGGTCAAAGGTTATAGCATGAATAGAAT, the figure is 4.68; as for CAAACAAGGTCACGAAAGGTCAAAGTCGAATGAC, 5.17; as for TGTCAAAGGTCAAAGGTAACGTAAGTATCCACAC, 4.47. On the same count and under the same terms, as for CTATGTAGGTTAAGGGAGTCATTCAGTTTGAAAG, the figure is 0.572. As to CGTCAAAGGTCAGCAGGTCAGTGAAAGCGACGTG, the PBM binding z-score amounted to 3.92. As for GCTTAAGGGTCAAAGGTTATAGCATGAATAGAAT, the PBM binding z-score turned out to be 4.14. The same measure, in the same setting: as for CAAACGAGGTCACGAAAGGTCAAAGTCGAATGAC, the figure is 5.28; as for CAAAATAGGTCACAGAGGTCAAAGTCCGTGCGTA, 4.74; as for AATACGGGGTCATCGTAGGCCAGAGTACGCACAG, 4.99. The same measure, in the same setting: the value for GATACGGGGTCAAGGCCAGAGTACGCGTATTGAT was 4.23; that for GCTGCTAGTTCAACTGATGGTCAGCTAAAGCTCG was 0.297. Same read-out and setting: the value for ATCGAAAGGTCATGAGGTGAGTATACAGAAAGGC was 4.37. Regarding TATACGGGGTCAAAGGCCAGAGTACGAATGTCGA, the PBM binding z-score came to 4.43.

Regarding TGTCAAAGTTCAAAGGTTACGTAAGTATCCACAC, the PBM binding z-score worked out at 4.44. On the same count and under the same terms, the value for CCTCGGAGGTCAACAGGAGGTCAGAGCTGCCAGA was 4.73. Consider AGTCAAAGGTCATCTAGGTAACGTAAGATATGCT, for which the PBM binding z-score is 4.7. Take TAGCCGAGGTCATTCAGGGGCCAGTATAGAAAGC: the PBM binding z-score amounted to 4.56. The same measure, in the same setting: the value for TCTAGTTGGTCAAAGGTCACGCACTCGAAATGCG was 4.31; that for GGAACGAGGTCAAAGTTGATAGCATCTGTCGACG was 4.12; that for CGTCAAAGGTCAAAGGTCAGTGAAGAGATGACGG was 4.94.

Sequence CAAACAAGGTCACAGAGGTCAAAGTCCGTGCGTA gave a PBM binding z-score of 5.03. Consider CGTCCAAGGTCATAGGGGGTCAGTGAAGACAGAT, for which the PBM binding z-score came to 5.24. Same read-out and setting: as for CAAACCAGGTCAAAGGTCAAAGTCGAGCCAACCA, the figure is 5.07.
